The nature of test [1]: Nuclear factor erythroid 2-related factor 2/antioxidant responsive element (Nrf2/ARE) small molecule agonists: qHTS cell viability counter screen in human keratinocytes (AID 1919968; active means well fitted curve in the direction sought with a large enough effect in the repeat runs; an effect the other way counts as inactive or inconclusive; further: nearly all actives have a fitted effect of over 55% in size). The gist of the method: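 Seed 1,500 KeratinoSens cells per well, then incubate 5 h at 37 C/5% CO2. Add compounds in DMSO and incubate 23 h. Add CellTiter-Fluor, wait 1 h and read fluorescence.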
(In general: In qHTS, concentration-response curves come from the screen itself.)

The nature of test [2]: Nuclear factor erythroid 2-related factor 2/antioxidant responsive element (Nrf2/ARE) small molecule agonists: luciferase reporter gene qHTS assay in human keratinocytes (AID 1919969). Further: nearly all actives have a fitted effect of over 35% in size.
Test [3] addresses Gonadotropin-releasing hormone receptor (Homo sapiens) (UniProt P30968). The test can be described thus: Human gonadotropin-releasing hormone receptor (GnRHR) small molecule agonists, calcium flux assay in GnRHR-HEK293 cells (AID 1920063). Further: nearly all actives have a fitted effect of over 35% in size. The gist of the method:
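Cells: HEK293 stably expressing human GnRHR. Steps: overnight (18 h) culture, 1 h calcium dye loading at 37 C, compound addition, kinetic fluorescence read at 480/540 nm. Each compound tested at 15 concentrations in triplicate.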
In general terms: Calcium assays in cells follow changes in intracellular calcium, usually with a dye or a luminescent sensor.

For test [4], the target named is KiSS-1 receptor (Homo sapiens) (UniProt Q969F8). The test can be described thus: Human kisspeptin (KISS1R) small molecule agonists, calcium flux assay in KISS1R-HEK293 cells (AID 1920064; active means well fitted curve in the direction sought with a large enough effect in the repeat runs; an effect the other way counts as inactive or inconclusive). The procedure, abridged:
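Cells plated and incubated 18 h; dye added, 1 h at 37 C; compounds in DMSO pinned in; signal read at 480/540 nm every second for 3 min. Each compound tested at 15 concentrations in triplicate.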

Test [5] can be described thus: G protein-coupled receptor (GPCR) small molecule agonists, calcium flux assay: HEK293 wild type cell line counter screen (AID 1920065). The gist of the method: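 Counter-screen of the Tox21 10K library for non-specific calcium release: dye-loaded cells received compounds in DMSO and were monitored by kinetic fluorescence (480/540 nm, 3 min). Fifteen concentrations, run in triplicate.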

A short description of test [6]: p53 small molecule agonists, cell-based qHTS assay with human liver microsomes: qHTS cell viability counter screen (AID 1963579). Further: nearly all actives have a fitted effect of over 45% in size. The procedure, abridged: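 Metabolic activation used human liver microsomes and NADPH, both 0.5 mg/mL final, over 16 hours at 37 C on p53RE-bla cells (4,000/well). Cytotoxicity measured by CellTiter-Glo luminescence, 30 min at room temperature.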

A short description of test [7]: p53 small molecule agonists, cell-based qHTS assay with rat liver microsomes: qHTS cell viability counter screen (AID 1963580). Further: nearly all actives have a fitted effect of over 45% in size. The gist of the method: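 Intracellular ATP, by CellTiter-Glo luminescence, defines viability. HCT-116 p53RE-bla cells, 4,000 per well, were compound-treated in the presence of rat liver microsomes and NADPH for 16 h at 37 C.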
A short description of test [8]: p53 small molecule agonists, cell-based qHTS assay: qHTS cell viability counter screen (AID 1963581). Further: nearly all actives have a fitted effect of over 45% in size. The procedure, abridged:
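Cells: HCT-116 with p53 response element-driven beta-lactamase. Treatment: 16 h, 37 C, compounds in DMSO. Read: CellTiter-Glo luminescence after 30 min RT.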

Test [9] addresses 5-hydroxytryptamine receptor 2A (Homo sapiens) (UniProt P28223). The test can be described thus: 5-hydroxytryptamine receptor 2A (HTR2A) small molecule antagonists, cell-based qHTS assay (AID 1963586). Further: nearly all actives have a fitted effect of over 45% in size. The procedure, abridged:
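Antagonist-mode intracellular calcium assay: DOI (4 nM) added after 5 min compound pre-incubation at room temperature to dye-loaded HTR2A-CHO cells. Fluorescence followed for 3 min, sampled every second.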

Test [10] has the same target. The test can be described thus: 5-hydroxytryptamine receptor 2A (HTR2A) small molecule agonists, cell-based qHTS assay (AID 1963587). Further: nearly all actives have a fitted effect of over 30% in size. The procedure, abridged: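 Kinetic calcium-flux fluorescence (2 min, 1 sec intervals) after compound addition in agonist mode. HTR2A-CHO cells were cultured 18 h, then dye-loaded 1 h at 37 C.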
For test [11], the target named is Muscarinic acetylcholine receptor M1 (Homo sapiens) (UniProt P11229). As to the kind of experiment: Cholinergic receptor muscarinic 1 (CHRM1) small molecule antagonists, cell-based qHTS assay (AID 1963588). Further: nearly all actives have a fitted effect of over 40% in size. Further: potency means the concentration at half of the fitted maximal effect. The procedure, abridged:
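CHRM1-CHO calcium-flux assay, antagonist mode. Cells were seeded 18 h, dye-loaded 1 h at 37 C and given compound for 5 min at RT, then acetylcholine was added at 50nM. FDSS fluorescence was read 3 min; 15 concentrations, three runs.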

For test [12] the target is unchanged. As to the kind of experiment: Cholinergic receptor muscarinic 1 (CHRM1) small molecule agonists, cell-based qHTS assay (AID 1963589). Further: nearly all actives have a fitted effect of over 35% in size. The gist of the method:
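Agonist-mode qHTS in CHO cells stably carrying human muscarinic M1. Intracellular calcium is tracked by fluorescence every second after compound transfer; each compound runs at 15 concentrations in three independent runs.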

A short description of test [13]: cAMP Responsive Elements (CRE) small molecule agonists, cell-based qHTS assay (AID 1963590). The gist of the method:
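Agonist mode qHTS in CRE-bla HEK 293T cells: compounds dosed from DMSO for 3 h at 37 C/5% CO2, followed by LiveBLAzer B/G FRET substrate for 2 h at room temperature.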

Test [14] has as its target Beta-2 adrenergic receptor (Homo sapiens) (UniProt P07550). The test can be described thus: Adrenergic beta2 receptor (ADRB2) small molecule antagonists, cell-based qHTS assay (AID 1963592). Further: series mostly up to about 92 µM; nearly all actives have a fitted effect of over 50% in size. The procedure, abridged: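 Cells (CHO, stable ADRB2 overexpression) incubated 18-20hr at 37C; compounds added from DMSO; agonist mix (1nM isoproterenol, 100uM IBMX, 25uM Ro-20-1724) added; 0.5hr RT; d2-cAMP and anti-cAMP-cryptate added; 1hr RT; 665/615 nm read.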

The target is the same in test [15]. The test can be described thus: Adrenergic beta2 receptor (ADRB2) small molecule agonists, cell-based qHTS assay (AID 1963593).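 Further: CHO cells stably overexpressing human ADRB2.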 The gist of the method:
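CHO cells stably over-expressing ADRB2 were plated overnight at 37C, then dosed with compounds plus a stimulation mix containing 100uM IBMX and 25uM Ro-20-1724 for 0.5hr at room temperature. cAMP was measured by HTRF competition, 1hr.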

Test [16] concerns the target D(2) dopamine receptor (Homo sapiens) (UniProt P14416). As to the kind of experiment: Dopamine D2 receptor (DRD2) small molecule agonists, cell-based qHTS assay (AID 1963594). Further: nearly all actives have a fitted effect of over 35% in size. The procedure, abridged:
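cAMP accumulation in DRD2-HEK293 cells measured by HTRF after 1 h detection; compounds added 10 min before NKH477 (200nM […]) forskolin-analogue stimulation, 30 min at room temperature, with Ro20-1724 present at 0.1 mM final.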

The nature of test [17]: cAMP Responsive Elements (CRE) small molecule antagonists, cell-based qHTS assay (AID 1963591; active means well fitted inhibition curve with a large enough effect in the signal ratio in the repeat runs, not every such curve was filed as active; the % refers to the signal ratio). The procedure, abridged:
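Antagonist mode: test compounds are co-incubated with the adenylyl cyclase activator NKH477 (0.25 uM final) on CRE-bla HEK293T cells for 3 h at 37 °C, followed by LiveBLAzer substrate loading.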

Test [18] has as its target D(2) dopamine receptor (Homo sapiens) (UniProt P14416). As to the kind of experiment: Dopamine D2 receptor (DRD2) small molecule antagonists, cell-based qHTS assay (AID 1963595; active means well fitted inhibition curve with a large enough effect in the signal ratio in the repeat runs, with a control signal flat; the % refers to the signal ratio). The gist of the method: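 Stable D2 receptor HEK293 line, 24 h after seeding. Compound preincubated 10 min, then quinpirole (12 nM) with forskolin analogue NKH477 (200 nM), 30 min, room temperature. Detection by time-resolved FRET of cAMP.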

Values without a mark were called inactive. Inconclusive results are not listed. Calls of active or inactive are those of the source. Unless noted, the call rests on the fitted dose curve.

Chain of Gonadotropin-releasing hormone receptor (Homo sapiens) (P30968 whole entry, looked up): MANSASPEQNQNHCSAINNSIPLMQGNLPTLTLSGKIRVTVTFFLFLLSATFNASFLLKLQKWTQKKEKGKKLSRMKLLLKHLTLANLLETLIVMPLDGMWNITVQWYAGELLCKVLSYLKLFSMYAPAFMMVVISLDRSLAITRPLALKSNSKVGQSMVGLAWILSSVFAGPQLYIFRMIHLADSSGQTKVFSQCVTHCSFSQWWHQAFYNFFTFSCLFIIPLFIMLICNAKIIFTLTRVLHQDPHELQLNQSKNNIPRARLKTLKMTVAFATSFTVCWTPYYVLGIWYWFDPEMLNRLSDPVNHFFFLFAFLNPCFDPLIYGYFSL
Chain of D(2) dopamine receptor (Homo sapiens) (P14416 whole entry, looked up): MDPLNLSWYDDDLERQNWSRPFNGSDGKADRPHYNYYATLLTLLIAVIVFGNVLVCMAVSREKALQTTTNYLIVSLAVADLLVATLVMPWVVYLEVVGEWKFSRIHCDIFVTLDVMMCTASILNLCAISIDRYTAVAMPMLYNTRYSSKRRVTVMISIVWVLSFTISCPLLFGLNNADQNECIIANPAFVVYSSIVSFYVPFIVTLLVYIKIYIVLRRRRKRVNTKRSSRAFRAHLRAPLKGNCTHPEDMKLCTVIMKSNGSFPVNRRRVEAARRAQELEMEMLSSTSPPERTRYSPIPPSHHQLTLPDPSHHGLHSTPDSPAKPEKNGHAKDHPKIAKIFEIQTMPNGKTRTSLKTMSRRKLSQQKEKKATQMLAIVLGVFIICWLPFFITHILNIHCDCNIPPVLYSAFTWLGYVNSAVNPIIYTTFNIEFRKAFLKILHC
Chain of Muscarinic acetylcholine receptor M1 (Homo sapiens) (P11229 whole entry, looked up): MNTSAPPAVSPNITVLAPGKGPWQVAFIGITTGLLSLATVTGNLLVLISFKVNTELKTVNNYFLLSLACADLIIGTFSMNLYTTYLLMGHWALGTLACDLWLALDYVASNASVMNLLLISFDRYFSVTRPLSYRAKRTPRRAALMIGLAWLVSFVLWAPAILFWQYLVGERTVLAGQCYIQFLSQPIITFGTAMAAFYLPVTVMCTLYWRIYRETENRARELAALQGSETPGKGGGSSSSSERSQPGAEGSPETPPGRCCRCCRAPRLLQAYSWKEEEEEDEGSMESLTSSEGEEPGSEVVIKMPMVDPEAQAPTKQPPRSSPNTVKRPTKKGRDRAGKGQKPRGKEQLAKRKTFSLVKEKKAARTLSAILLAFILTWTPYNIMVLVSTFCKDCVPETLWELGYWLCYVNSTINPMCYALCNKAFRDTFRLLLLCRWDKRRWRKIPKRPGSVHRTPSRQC
Chain of KiSS-1 receptor (Homo sapiens) (Q969F8 whole entry, looked up): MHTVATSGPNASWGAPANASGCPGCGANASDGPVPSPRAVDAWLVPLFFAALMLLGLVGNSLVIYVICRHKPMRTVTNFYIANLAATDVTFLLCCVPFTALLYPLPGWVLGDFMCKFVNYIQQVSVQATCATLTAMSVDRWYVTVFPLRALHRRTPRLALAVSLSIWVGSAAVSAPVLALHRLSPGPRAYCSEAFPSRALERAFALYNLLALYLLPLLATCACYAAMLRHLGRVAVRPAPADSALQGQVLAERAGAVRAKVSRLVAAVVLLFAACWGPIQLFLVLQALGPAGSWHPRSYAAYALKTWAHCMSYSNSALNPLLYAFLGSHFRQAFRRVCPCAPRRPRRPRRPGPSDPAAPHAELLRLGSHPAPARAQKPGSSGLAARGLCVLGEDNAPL
Chain of Beta-2 adrenergic receptor (Homo sapiens) (P07550 whole entry, looked up): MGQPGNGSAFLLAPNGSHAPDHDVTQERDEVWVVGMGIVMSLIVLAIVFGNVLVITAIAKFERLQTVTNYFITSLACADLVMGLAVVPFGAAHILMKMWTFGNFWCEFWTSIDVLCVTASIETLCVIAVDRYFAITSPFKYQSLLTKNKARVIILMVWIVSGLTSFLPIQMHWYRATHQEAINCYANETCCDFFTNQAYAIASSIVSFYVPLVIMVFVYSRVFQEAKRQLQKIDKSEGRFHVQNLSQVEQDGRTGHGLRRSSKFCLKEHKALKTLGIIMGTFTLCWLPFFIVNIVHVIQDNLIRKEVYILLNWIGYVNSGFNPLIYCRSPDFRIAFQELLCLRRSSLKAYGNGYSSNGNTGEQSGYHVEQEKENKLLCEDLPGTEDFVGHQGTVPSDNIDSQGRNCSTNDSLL
Chain of 5-hydroxytryptamine receptor 2A (Homo sapiens) (P28223 whole entry, looked up): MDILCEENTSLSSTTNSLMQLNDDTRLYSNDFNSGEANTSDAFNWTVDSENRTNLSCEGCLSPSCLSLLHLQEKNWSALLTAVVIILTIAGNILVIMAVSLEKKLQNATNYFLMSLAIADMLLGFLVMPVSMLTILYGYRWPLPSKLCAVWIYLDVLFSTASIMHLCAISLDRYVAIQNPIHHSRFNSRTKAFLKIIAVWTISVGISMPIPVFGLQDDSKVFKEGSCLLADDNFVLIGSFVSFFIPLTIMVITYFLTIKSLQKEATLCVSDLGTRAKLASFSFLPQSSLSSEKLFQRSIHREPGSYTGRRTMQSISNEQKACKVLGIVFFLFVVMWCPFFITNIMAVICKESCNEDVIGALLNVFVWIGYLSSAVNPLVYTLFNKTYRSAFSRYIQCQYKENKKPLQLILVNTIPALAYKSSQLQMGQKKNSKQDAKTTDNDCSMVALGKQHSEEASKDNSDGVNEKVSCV

On to `CCOP(=O)(N=C1SCCS1)OCC`, for which the Potency entry in test [1], in [2], in test [3], in test [4], in test [5] and in [6] was “inactive” in each case. Further, the Potency entry in [7], in [8], in [9], in test [10], in [11] and in test [12] was “inactive” in each case. In addition, the Potency entry in test [13], in [14], in test [15] and in test [16] was “inactive” in each case.

For `CC[C@H](O)C(C[C@H](C)N(C)C)(c1ccccc1)c1ccccc1`, the Potency result in test [1], in [2], in test [3], in test [4], in test [5] and in test [6] was “inactive” each time. The Potency entry in test [7], in test [8], in [9], in test [10], in [12] and in test [13] was “inactive” in each case. In addition, the Potency entry in [17], in test [14], in test [16] and in test [18] was “inactive” each time. For the same compound, the Potency in test [11] was 34.1 µM (active).

For the compound `CCCC[N+](=O)[O-]`, the Potency result in test [1], in [2], in test [3], in test [4], in test [5] and in test [6] was “inactive” in each case. In addition, the Potency entry in test [7], in test [8], in [9], in [10], in test [11] and in [12] was “inactive” in each case. Moreover, the Potency result in test [13], in test [17], in test [16] and in test [18] was “inactive” throughout.

For the compound `Nc1ccc2c(c1)Cc1ccccc1-2`, the Potency entry in [1], in test [2], in [3], in test [4], in test [5] and in test [6] was “inactive” each time. For the same compound, the Potency result in test [7], in test [8], in test [9], in test [10], in test [11] and in test [12] was “inactive” throughout. For the same compound, the Potency result in [17], in test [15], in [16] and in test [18] was “inactive” throughout.

As for `CCOP(=O)(SC(C)CC)N1CCSC1=O` (centres undefined), the Potency entry in test [1], in test [2], in test [3], in [4], in [5] and in test [6] was “inactive” in each case. In addition, the Potency result in [7], in test [8], in [9], in [10], in [11] and in test [12] was “inactive” in each case. Moreover, the Potency result in [17], in test [14], in [16] and in test [18] was “inactive” each time.

In the case of `O=C(NC(=O)c1c(F)cccc1F)Nc1ccc(OC(F)(F)C(F)OC(F)(F)F)c(Cl)c1` (centres undefined), the Potency entry in test [1], in test [2], in [3], in [4], in test [5] and in test [6] was “inactive” throughout. For the same compound, the Potency result in [7], in test [8], in test [9], in [10], in test [11] and in test [12] was “inactive” throughout. For the same compound, the Potency entry in [13], in test [14], in test [15] and in test [16] was “inactive” each time.

Regarding `CCOP(=S)(OCC)SCSCC`, the Potency result in test [1], in test [2], in test [3], in [4], in [5] and in test [6] was “inactive” throughout. In addition, the Potency entry in test [7], in test [8], in test [9], in test [10], in [11] and in test [12] was “inactive” throughout. Moreover, the Potency result in test [13], in test [17], in test [14], in test [16] and in test [18] was “inactive” in each case.

Regarding `O=P(O)(O)c1ccccc1`, the Potency result in test [1], in test [2], in [3], in [4], in test [5] and in test [6] was “inactive” throughout. Besides, the Potency result in test [7], in test [8], in [9], in [10], in test [11] and in test [12] was “inactive” throughout. In addition, the Potency result in test [13], in test [16] and in test [18] was “inactive” throughout.

Source of the values: PubChem BioAssay (Tox21).
